Bioassay records deposited in PubChem BioAssay by National Center for Advancing Translational Sciences (NCATS).
p53 reactivator – qHTS assay for re-activators of p53 using a Luc reporter | H1299 p53-A138V BP100-luciferase reporter, luminescence, 24 h | Potency, µM (doses to about 92.2 µM), without a hit: at the top dose activity change, positive = activation, actives largely listed as activators | 320,000 tested, 0.063% active; also: % of control where 0% means no effect; nearly all actives have a fitted effect of over 45% in size
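p53-null H1299 cells stably carrying temperature-sensitive p53-A138V and a BP100-luciferase reporter were pinned with compounds (4-point, 1:5 series) and held 24 hrs at 37 deg C. Luminescence was read 10 min after detection reagent.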
Rab9 promoter act – qHTS Assay for Rab9 Promoter Activators | Huh7 Rab9 promoter-luciferase reporter, luminescence, 24 h | Potency, µM (titrated, usually from 9.22 µM), for the others: at the highest dose activation, negative = inhibition, usual class: activators | 320,000 tested, 2.8% active; also: % of control where 0% means no effect; nearly all actives have a fitted effect of over 60% in size
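Measured in stably transfected Huh7 cells bearing a Rab9 promoter–luciferase construct: 24 h compound treatment at 37 °C, followed by luminescence detection.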
FLuc counter – qHTS profiling assay for firefly luciferase inhibitor/activator using purifed enzyme and Km concentrations of substrates (counterscreen for miR-21 project); Luciferin 4-monooxygenase (Photinus pyralis), P08659; Potency, µM (doses to about 57.5 µM), inactives show at the highest dose activity change, negative = inhibition, actives largely listed as inhibitors; 360,000 tested, 6.9% active; AID 588342, 2011; purified FLuc, Km substrates, luminescence inhibition;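 also: plate controls were vehicle for no effect and reference inhibitor for full effect; nearly all actives have a fitted effect of over 55% in size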
Target sequence (P08659 whole entry, looked up): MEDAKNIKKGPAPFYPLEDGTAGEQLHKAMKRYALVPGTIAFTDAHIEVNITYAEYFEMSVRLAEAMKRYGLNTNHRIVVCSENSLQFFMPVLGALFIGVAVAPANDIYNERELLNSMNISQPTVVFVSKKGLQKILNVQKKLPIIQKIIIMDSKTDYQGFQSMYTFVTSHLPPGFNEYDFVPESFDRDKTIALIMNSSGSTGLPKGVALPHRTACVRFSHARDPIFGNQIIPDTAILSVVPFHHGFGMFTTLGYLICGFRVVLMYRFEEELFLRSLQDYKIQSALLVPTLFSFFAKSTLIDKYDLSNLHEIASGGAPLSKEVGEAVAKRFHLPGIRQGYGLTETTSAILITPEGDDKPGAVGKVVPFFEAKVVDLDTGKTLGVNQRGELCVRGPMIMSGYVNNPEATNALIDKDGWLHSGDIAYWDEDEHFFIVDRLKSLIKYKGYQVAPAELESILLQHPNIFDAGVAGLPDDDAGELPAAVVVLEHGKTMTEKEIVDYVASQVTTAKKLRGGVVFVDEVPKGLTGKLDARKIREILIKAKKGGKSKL
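Purified P. pyralis luciferase (10nM final) with 10uM D-luciferin and 10uM ATP (Km levels) in 50mM Tris acetate pH 7.5, 10mM Mg acetate, 0.01% Tween-20, 0.05% BSA; qHTS 6-point titration, ~60 µM downward; luminescence read.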
SMN2 splice up – qHTS Assay for Enhancers of SMN2 Splice Variant Expression. HEK293 SMN2-luciferase splicing reporter, luminescence, 30-36 h. Potency, µM (doses to about 46.1 µM), for the others: top-dose activity change, positive = activation, hits mostly activators. 210,000 tested, 2.8% active; also: % of control where 0% means no effect; nearly all actives have a fitted effect of over 55% in size
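HEK293 cells carry an SMN2 […]–luciferase reporter in which exon 7 inclusion puts luciferase in frame. Cells were plated 10-12 h before compound addition, then incubated 30-36 h at 37C. ONE-Glo luminescence was read; sodium butyrate at 4.5 mM final served as control.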
NPC1 prom act – qHTS Assay for NPC1 Promoter Activators. Huh7 NPC1 promoter luciferase reporter, 24 h. Potency, µM (titrated, usually from 9.22 µM), for the others: top-dose activation, hits mostly activators. 320,000 tested, 2.4% active; also: % of control where 0% means no effect; nearly all actives have a fitted effect of over 60% in size
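NPC1 promoter–luciferase Huh7 cells; 24 h compound; luminescence.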
ELG1 genotox – qHTS screen for small molecules that induce genotoxicity in human embryonic kidney (HEK293T) cells expressing luciferase-tagged ELG1 | 330,000 tested, 1.3% active | Potency, µM (series often up to 46 µM), for inactives: at the top dose activity change, positive = activation, usual class: activators | HEK293T ELG1-luciferase reporter, luminescence, 16 h | AID 504466, 2011; also: % of control where 0% means no effect; nearly all actives have a fitted effect of over 60% in size
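Genotoxicity was scored as increased ELG1-luciferase reporter signal, measured by ONE-Glo luminescence (30 min, room temperature). Compound or vehicle exposure of the HEK293T reporter cells lasted 16 hr at 37°C.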
The depositor's hits bear a star; ? = inconclusive; . = no result given; [ ] = dose if it differs, or a comment. Sampled rows, rich in hits. Any-hit rate of the full collection: about 7.3%. Calls follow the shape of the dose curve; as a rule, active = well fitted curve in the direction sought with a large enough effect; inconclusive = small, poorly fitted or top-dose-only effect, or another doubt; inactive = no such curve, though single readings can be large; an effect the other way counts as inactive or inconclusive. Potency is read from the fitted curve at half-maximal effect.

SMILES	p53 reactivator	Rab9 promoter act	FLuc counter	SMN2 splice up	NPC1 prom act	ELG1 genotox
Cc1ccsc1C(=O)OCc1cc(=O)n2ccsc2n1	?	1.41µM*	10.7µM*	.	2.51µM*	?
COC(=O)c1ccc(NC(=O)Nc2ccc(OC)cc2)cc1	0.2%	21.7%	-20.2%	18.5%	7.7%	0.3%
CC(C)(C)C(=O)Nc1ccc2nc(SCCOc3ccccc3Cl)sc2c1	.	.	-1.6%	.	.	.
O=C(NCc1cccnc1)c1sc2cc(Cl)ccc2c1Cl	7.0%	1.4%	?	-6.2%	-1.7%	0.6%
O=C(/C=C1\NCC2c3ccccc3CCN2C1=O)c1ccccc1 (stereo unspecified)	-2.8%	3.55µM*	1.2µM*	2.82µM*	3.98µM*	-2.0%
CCc1nnc2c3cnn(-c4ccccc4)c3ncn12	23.9%	?	?	20.6%	?	?
C#CCn1cc(/C=N/Nc2nc3ccccc3[nH]2)c2ccccc21	14.1µM*	4.3%	19µM*	?	-1.6%	12.1%
N#C/C(=N\O)c1nc(-c2ccccc2)cs1	6.0%	1.4%	-10.5%	-8.7%	1.3%	0.0%
Cc1ccccc1NC(=O)/C(C#N)=C/c1ccc(Cl)cc1Cl	.	.	-13.5%	2.3%	.	.
COc1ccc(-c2cc3cc(OC)c(OC)cc3c(C)n2)cc1	4.2%	?	16.9µM*	.	?	3.4%
CCN(CC)c1ccc(NC(=O)CSc2nnc(C)c(=O)[nH]2)cc1	.	.	?	9.9%	.	.
Cc1c(/C=C/C(=O)c2ccc(C(C)C)cc2)cnn1C	-7.9%	?	1.9µM*	-15.5%	11.0%	?
CC(=O)Cc1nsc(Nc2ccc(F)cc2)n1	22.3%	19.4%	-6.3%	23.6%	4.3%	11.2%
Cn1ccc2cc(-c3csc(N4CCC(C(N)=O)CC4)n3)ccc21	0.0%	1.26µM*	12µM*	.	2.82µM*	3.0%
CCCNC(=O)Cn1c(=O)c2cccn2c2cccnc21	.	.	-4.2%	.	.	.
CCOc1ccccc1C(=O)N1CC(=O)Nc2ccc(Cl)cc2C1c1ccccc1 (stereo unspecified)	.	.	-12.4%	-6.7%	.	.
N#Cc1c(NC(=O)c2cnn3cccnc23)sc2c1CCCC2	0.9%	?	?	18.6%	?	?
C[C@@H]1C[C@H](O)c2cc(Cl)ccc2N1	-2.0%	1.5%	-1.7%	9.5%	-1.8%	1.0%
CC(=O)c1cccc(NC(=O)CCCOc2ccc(C)cc2)c1	-0.6%	9.3%	-12.7%	-19.9%	-0.2%	-1.7%
CCc1c(-c2ccccc2)nc2ccccc2c1C(=O)NCc1ccc(C)cc1	.	.	-9.4%	.	.	.
Cc1c(NS(C)(=O)=O)cccc1-c1nc2ccccc2s1	.	.	8.49µM*	.	.	.
O=C(Nc1ccc2nc(-c3ccc(Br)o3)[nH]c2c1)c1cccs1	27.6%	23.3%	4.26µM*	-13.3%	-0.2%	-1.4%
OC(COCC1COc2ccccc2O1)CN1CCN(c2ccccc2F)CC1 (stereo unspecified)	-3.7%	-0.1%	-0.7%	-17.1%	-4.7%	-3.1%
C/C(=N\NC(=O)c1ccoc1C)c1ccccc1	9.4%	2µM*	10.7µM*	.	2.51µM*	?
COc1ccc(Oc2nc3c(C)cccn3c(=O)c2/C=C(\C#N)c2nc3ccccc3[nH]2)cc1	.	.	-5.3%	3.2%	.	.
SMILES	p53 reactivator	Rab9 promoter act	FLuc counter	SMN2 splice up	NPC1 prom act	ELG1 genotox
C=C(C)C1CC=C(C)C(OC(C)=O)C1 (stereo unspecified)	.	.	.	-2.5%	.	.
O=C(CN1C(=O)c2ccccc2S1(=O)=O)c1cccc(Br)c1	11.9%	?	7.57µM*	.	?	-6.3%
NS(=O)(=O)c1cccc(NC(=O)c2ccc3nc[nH]c3c2)c1	-2.2%	-5.8%	19µM*	.	-4.6%	-1.3%
CCOc1ccccc1/C=C/C(=O)c1ccc(Cl)cc1	17.0%	10.7%	?	-58.2%	16.8%	9.8%
N#CCCn1c(=O)c(-c2ccc(Cl)cc2)nc2cnc(OCc3ccccc3)nc21	.	.	.	-14.4%	.	.
O=C1CC(=Nc2ccccc2)NN1c1ccccc1	-4.2%	1.4%	16.9µM*	-2.2%	-0.6%	-6.1%
Cc1cccc(C(=O)Nc2cc(OCc3cccc(F)c3)c(Cl)cc2Cl)c1	11.9%	5.5%	?	5.2%	-1.5%	0.2%
CC1=NN(C(N)=S)C(=O)C1N=Nc1c(Cl)cc([N+](=O)[O-])cc1Cl (stereo unspecified)	.	?	13.5µM*	.	?	8.7%
Cc1ccc(O)c(NC2=C(Cl)C(=O)N(Cc3ccccc3)C2=O)c1	-0.5%	-6.8%	21.3µM*	3.0%	-1.1%	0.0%
Cn1cccc1/C=C1\Cc2ccccc2C1=O	?	?	6.75µM*	?	-26.0%	?
O=C(NCCc1ccccc1)c1cc(-c2ccc(Br)cc2)on1	.	.	-6.8%	-7.2%	.	.
CC1CCCC(NCC(=O)Nc2ccc(C(N)=O)cc2)C1C (stereo unspecified)	-2.7%	-4.5%	0.5%	4.8%	-12.6%	0.0%
O=C(CSc1nccn1Cc1ccco1)Nc1ccc(F)cc1	-5.1%	3.0%	-13.0%	.	-3.1%	?
CC(C)COc1cccc(-c2cc(C(=O)N/N=C/c3ccncc3)c3ccccc3n2)c1	10.0%	-2.8%	0.953µM*	.	-3.7%	-8.2%
O=C(Nc1cccc(Cl)c1)N1CCCCCC1	9.3%	14.6%	?	.	26.3%	?
c1csc(-c2nc3ccccc3s2)c1	24.8%	3.55µM*	2.69µM*	.	2.51µM*	?
Cn1cccc1C(=O)N1CCC2(CCCN(C(=O)Nc3ccccc3)C2)CC1	.	.	.	-3.4%	.	.
CCOC(=O)c1cn2nc(Oc3ccccc3)ccc2n1	8.3%	2.82µM*	15.1µM*	.	2.24µM*	?
O=C(COc1ccc2c(-c3ccccc3)cc(=O)oc2c1)NCC1CCC(C(=O)O)CC1 (stereo unspecified)	.	-4.2%	21.3µM*	.	-6.0%	4.3%
Cc1ccc(S/C=C\C(=O)c2ccccc2)cc1	?	11.3%	0.135µM*	-3.3%	10.2%	18.4µM*
O=C(Oc1ccccc1)C1O[C@@H]1c1ccccc1 (stereo partly specified)	.	.	.	-3.5%	.	.
